Assay outcomes as filed in PubChem.
NR3A LBD binder – binders of NR3A ligand-binding domain, primary screen, biophysical, differential scanning fluorimetry, uHTS; AID 1259313, 2017; 340,000 tested, 2.5% active; Glutamate receptor ionotropic, NMDA 3A (GRIN3A) ligand-binding domain; Tm shift relative to glycine control, % at 25 µM; NR3A LBD differential scanning fluorimetry, Tm shift; 0% = protein alone, 100% = glycine-bound protein;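 active = melting temperature shift of at least 10% of the positive control shift, at one fixed dose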
KLK7 zymogen act – proKLK7 zymogen activators, primary screen, biochemical, fluorescence intensity; AID 652039, 2013; purified proKLK7, EDANS-DABCYL substrate fluorescence; 100% is mature enzyme control, 0% vehicle; 370,000 tested, 0.9% active; Kallikrein-7 (Homo sapiens), P49862; activation, % at 7 µM;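 active = activation above the mean of all tested compounds plus 3 SD, computed per campaign excluding outliers beyond control limits, cut at about 13% in these data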
Target sequence (P49862 whole entry, looked up): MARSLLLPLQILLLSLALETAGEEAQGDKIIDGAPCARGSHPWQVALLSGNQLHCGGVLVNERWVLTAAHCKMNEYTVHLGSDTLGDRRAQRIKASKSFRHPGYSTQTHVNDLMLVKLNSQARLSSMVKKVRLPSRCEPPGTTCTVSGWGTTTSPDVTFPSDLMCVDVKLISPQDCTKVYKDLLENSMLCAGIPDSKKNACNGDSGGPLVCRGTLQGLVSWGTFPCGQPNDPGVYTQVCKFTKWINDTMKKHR
ADAM10 inh – human ADAM10 inhibitors, primary screen, biochemical, QFRET, HTS; Disintegrin and metalloproteinase domain-containing protein 10 (Homo sapiens), O14672; recombinant ADAM10, EDANS/DABCYL FRET peptide cleavage, 3 h; inhibition, % at 7 µM; 370,000 tested, 0.62% active; AID 720582, 2013;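 active = inhibition above a per-campaign cutoff equal to the mean of compounds falling between control-based bounds plus 3 SD, cut at about 20% in these data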;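 note: 0% = DMSO wells while the 100% control is not disclosed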
ADAM17 inh – ADAM17 inhibitors, primary screen, biochemical, QFRET; recombinant ADAM17, EDANS/DABCYL FRET peptide cleavage; inhibition, % at 6.95 µM; 370,000 tested, 0.83% active; AID 720648, 2013;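 active = inhibition above the mean of compounds lying between control limits plus 3 SD, set per campaign, cut at about 8.5% in these data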;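 note: 0% = DMSO-only wells as the low control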
rCAG RNA binder – binders of r(CAG) RNA repeats, primary screen, biochemical, fluorescence | AID 651821, 2012 | 370,000 tested, 1.3% active | r(CAG) RNA repeat, TO-PRO-1 dye displacement fluorescence | inhibition, % at 3 µM;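 active = inhibition above the plate cutoff, the mean of all test compounds on that plate plus 3 SD, cut at about 35% in these data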;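 note: 0% = DMSO alone and 100% = 100 µM mitoxantrone as full dye displacement; higher means more dye released from RNA so lower well fluorescence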
AHR act – AHR activators, primary screen, cell-based, luminescence, luciferase reporter, human; 320,000 tested, 2.5% active; AHR-responsive luciferase reporter cells; activation, % at 5 µM; in the data active = activation above about 47%;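 note: 0% = vehicle wells and 100% = reference agonist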
* marks the source's active call; other numbers are inactive results; · = no result shown. Only some compounds are listed: those with a hit (about 7% of all), similar ones and a draw of the others.

SMILES	NR3A LBD binder	KLK7 zymogen act	ADAM10 inh	ADAM17 inh	rCAG RNA binder	AHR act
COc1ccc2cc3cc(C(=O)NCCN4CCc5ccccc5C4)sc3nc2c1	-10	-7	-476	-118	-2	3
Cn1c(=O)[nH]c(=O)c2c1nc(NCc1ccccc1)n2CC(O)c1ccccc1 (stereo not given)	11*	0	-2	-5	-7	45
O=C(N/N=C/c1ccc(-c2cccc([N+](=O)[O-])c2)o1)c1ccccc1O	19*	0	-1	-1	7	9
CC(=O)n1cc([C@@H]2C=C(C(=O)N3CCN(Cc4ccccc4)CC3)O[C@H](OCc3ccc(CO)cc3)C2)c2ccccc21	-4	1	5	-1	3	11
O=C(Nc1ccccc1)c1cc(N2CCOCC2)nc2ccccc12	0	12	-136	-39	1	58*
COCCN(CCOC)C(=O)c1ccc(NS(=O)(=O)c2ccc3[nH]c(=O)[nH]c3c2)cc1	2	-1	-3	-1	-2	3
O=C(CNC(=O)c1ccccn1)N/N=C/c1ccc2c(c1)OCO2	-2	0	4	1	2	68*
Cc1cc(C(=O)Nc2ccc(Nc3ccccc3)cc2)ccc1[N+](=O)[O-]	12*	0	15	6	10	-2
CC(=O)Nc1cccc2c1Cc1ccccc1-2	36*	·	·	·	·	-1
COC(=O)c1ccccc1NC(=O)Nc1cccs1	0	0	7	-4	10	8
CNC(=O)c1ccccc1C1(O)c2ccccc2CCc2ccccc21	·	0	-9	-4	1	·
Cc1cc(C(=O)Nc2cccc(O)c2)c(C)o1	17*	12	-7	0	1	11
O=C(N/N=C\c1cccnc1)c1cc(-c2ccc(Cl)s2)[nH]n1	23*	-1	-8	0	6	32
Cn1c(NC(=O)/C=C/c2ccc(Cl)c(Cl)c2)cc(=O)n(C)c1=O	16*	0	-12	-1	2	22
COc1ccc(OCC(O)Cn2cnc(-c3ccc(Br)cc3)c2)cc1 (stereo not given)	-10	1	7	3	-4	23
Cn1c(=O)c2c(nc(N3CCc4ccccc4C3)n2Cc2ccc(Br)cc2)n(C)c1=O	11*	-1	6	-3	1	0
C[C@H]1CN(S(=O)(=O)C(C)(C)C)[C@@H](CCO)/C1=C\CCO	·	0	-3	3	3	·
CC(=O)c1sc(NC(=O)c2ccccc2)nc1-c1ccccc1	-8	1	-3	-3	3	2
CN(C)C(=O)c1cc(Cl)ccc1Sc1cc(Cl)ccc1Cl	-4	0	7	-3	-8	-3
CC(=O)Nc1ccc2nc(NC(=O)CCc3ccccc3)sc2c1	22*	0	-6	2	3	25
COc1cccc(C2c3c(ncn(-c4ccccc4)c3=N)Oc3ccc4ccccc4c32)c1OC (stereo not given)	·	·	-3	-2	·	·
CCCCN1C[C@@H](COCc2ccccc2)Oc2cccc(F)c2S1(=O)=O	·	0	18	3	0	·
CC1CCC/C(=N/Nc2nc3ccccc3s2)C1 (stereo not given)	-6	0	15	3	15	62*
COc1cccc(-c2cccc3c4c([nH]c23)[C@@H]2C[C@H]3[C@@H](C(=O)N2CC4)[C@H](C)ON3C)c1	·	0	-88	-28	3	·
N#CC1=C(N)N2C(=C(C#N)C1c1cccc(Br)c1)Nc1ccccc12 (stereo not given)	24*	0	-30	-8	7	21
COC(=O)c1c(C)oc(C)c1S(=O)(=O)NC(c1ccccc1)c1ccccc1	-4	0	-1	0	-7	-2
O=C(Nc1cccc(NC(=O)c2cccnc2)c1)c1ccccc1	-7	0	-5	0	-4	35
CCOC(=O)c1c(C)cccc1OCC(N)=O	25*	0	-4	-3	2	-1
